The text below walks through data of PubChem BioAssay AID651903 (Broad Institute, 2012).

In all, about 22,000 compounds went through this assay and about 1,100 (5%) were called active. The sample as a whole holds a higher share of actives than the screen did. A number with no mark means an inactive call. Cut-off read from the data, not from the text of the source: active = activity score above about 55%; inconclusive = no clear call, values can overlap the other calls; inactive = below that.

The test can be described thus: T. cruzi growth inside host cells – cell-based, plate reader, single point, set 2, primary screen (AID 651903).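 Note: parasites and compound incubated about four days before reading; 0% = median of neutral control wells.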 Particulars: intracellular Trypanosoma cruzi in host cells, at 5.01 µM, hits give high values.
On to `COc1ccc(CN(C)C[C@@H]2Oc3ccc(NS(=O)(=O)c4cn(C)cn4)cc3C(=O)N([C@@H](C)CO)C[C@H]2C)cc1`, for which the activity score (inhibition) is -24.5%.

Consider `COc1ccc(S(=O)(=O)N(C)C[C@@H]2Oc3ccc(NS(=O)(=O)c4cn(C)cn4)cc3C(=O)N([C@@H](C)CO)C[C@@H]2C)cc1`, for which the activity score (inhibition) is -13%.

With `C[C@H](CO)N1C[C@H](C)[C@H](CN(C)S(=O)(=O)c2cn(C)cn2)Oc2c(NC(=O)c3ccc(-c4nccs4)cc3)cccc2C1=O`, the activity score (inhibition) is -7.9%.

As for `C[C@@H]1CN([C@@H](C)CO)C(=O)Cc2cc(NC(=O)C3CC3)ccc2O[C@@H]1CN(C)S(C)(=O)=O`, the activity score (inhibition) is -20.7%.

For the compound `C[C@H](CO)N1C[C@H](C)[C@H](CN(C)C)Oc2ncc(/C=C/c3ccccc3)cc2C1=O`, the activity score (inhibition) is 71.7% (active).

As to `COc1ccc(NC(=O)N(C)C[C@@H]2Oc3ccc(NC(=O)CCC(F)(F)F)cc3C(=O)N([C@@H](C)CO)C[C@H]2C)cc1`, the activity score (inhibition) was -13.2%.

Regarding `C[C@H](CO)N1C[C@H](C)[C@H](CN(C)C(=O)Nc2ccc(F)cc2)Oc2ccc(NC(=O)Cc3cn(C)c4ccccc34)cc2CC1=O`, the activity score (inhibition) was -2.27%.

As for `C[C@H]1CN([C@@H](C)CO)C(=O)Cc2cc(N(C)C)ccc2O[C@@H]1CN(C)Cc1ccc(-c2ccccc2)cc1`, the activity score (inhibition) is 68.2% (active).

As to `C[C@@H]1CN([C@@H](C)CO)C(=O)c2cccc(NS(=O)(=O)c3ccc(F)cc3)c2O[C@@H]1CN(C)Cc1ccc(C(=O)O)cc1`, the activity score (inhibition) was -4.66%.

In the case of `COc1ccc(S(=O)(=O)Nc2ccc3c(c2)CC(=O)N([C@H](C)CO)C[C@@H](C)[C@@H](CN(C)S(=O)(=O)c2ccc(F)cc2)O3)cc1`, the activity score (inhibition) is 60.4% (active).

On to `C[C@@H]1CCCCO[C@H](CN(C)Cc2ccncc2)[C@@H](C)CN([C@H](C)CO)C(=O)c2cc(NC(=O)CCCN(C)C)ccc2O1`, for which the activity score (inhibition) is -8.02%.

For `C[C@@H]1CN([C@H](C)CO)C(=O)Cc2cc(NC(=O)Nc3cccc4ccccc34)ccc2O[C@@H]1CN(C)Cc1ccc(C(=O)O)cc1`, the activity score (inhibition) is -16%.

As to `COc1ccc(NC(=O)Nc2cccc3c2O[C@H](CN(C)Cc2ccncc2)[C@@H](C)CN([C@@H](C)CO)C3=O)cc1`, the activity score (inhibition) is 2.96%.

`C[C@@H]1CN([C@H](C)CO)C(=O)c2cccc(NC(=O)c3cnccn3)c2O[C@@H]1CN(C)Cc1ccncc1`: the activity score (inhibition) is -11.1%.

`C[C@H](CO)N1C[C@H](C)[C@H](CN(C)Cc2ccc(Oc3ccccc3)cc2)Oc2c(NC(=O)CCCCCC(=O)Nc3ccccc3N)cccc2C1=O`: the activity score (inhibition) was 65.5% (active).

As to `C[C@@H]1CCCCO[C@@H](CN(C)Cc2ccc(C(F)(F)F)cc2)[C@@H](C)CN([C@H](C)CO)C(=O)c2cc(NC(=O)Nc3ccccc3)ccc2O1`, the activity score (inhibition) was 67.7% (active).

On to `C[C@H]1CN([C@@H](C)CO)C(=O)c2cc(NC(=O)c3ccncc3)ccc2O[C@H]1CN(C)Cc1ccc(C(=O)Nc2ccccc2N)cc1`, for which the activity score (inhibition) was 37.7%.

In the case of `COc1ccc(NC(=O)Nc2cccc3c2O[C@@H](CN(C)Cc2ccncc2)[C@H](C)CN([C@H](C)CO)C3=O)cc1`, the activity score (inhibition) is -7.67%.

As to `CC(C)NC(=O)N(C)C[C@H]1Oc2ccc(NS(C)(=O)=O)cc2CC(=O)N([C@@H](C)CO)C[C@H]1C`, the activity score (inhibition) is -20.6%.

On to `COc1ccc(CN(C)C[C@@H]2Oc3ccc(NC(=O)c4ccncc4)cc3CC(=O)N([C@H](C)CO)C[C@H]2C)cc1`, for which the activity score (inhibition) is -3.55%.

In the case of `C[C@H]1CN([C@@H](C)CO)C(=O)Cc2cc(NC(=O)Cc3ccccc3)ccc2O[C@H]1CN(C)S(=O)(=O)c1ccc(Cl)cc1`, the activity score (inhibition) was 30.9%.

On to `C[C@H](CO)N1C[C@H](C)[C@@H](CN(C)S(=O)(=O)c2ccc(F)cc2)Oc2ccc(NC(=O)CCC(F)(F)F)cc2C1=O`, for which the activity score (inhibition) is 4.98%.

For `Cc1ccc(S(=O)(=O)N(C)C[C@H]2Oc3c(NC(=O)c4ccc(-c5nccs5)cc4)cccc3C(=O)N([C@H](C)CO)C[C@H]2C)cc1`, the activity score (inhibition) is 69.5% (active).

Consider `C[C@@H]1CN([C@H](C)CO)C(=O)c2cccc(NC(=O)c3cnccn3)c2O[C@@H]1CN(C)Cc1ccc(C(=O)Nc2ccccc2N)cc1`, for which the activity score (inhibition) was 67.2% (active).

With `C[C@H]1CN([C@@H](C)CO)C(=O)CCCn2nncc2CO[C@H]1CN(C)Cc1cccc(C(=O)O)c1`, the activity score (inhibition) is -16.6%.

On to `C[C@H](CO)N1C[C@H](C)[C@@H](CN(C)S(=O)(=O)c2ccc(F)cc2)Oc2c(NC(=O)Nc3ccccc3)cccc2C1=O`, for which the activity score (inhibition) is 14.1%.

`C[C@@H]1CN([C@H](C)CO)C(=O)c2cccc(NC(=O)CCCCCC(=O)Nc3ccccc3N)c2O[C@@H]1CN(C)C(=O)Nc1ccccc1`: the activity score (inhibition) is 16.9%.

As for `O=C(O)CCCCCCC(=O)NN=C1CCCCCC1`, the activity score (inhibition) was -26.3%.

On to `COc1ccc(S(=O)(=O)Nc2ccc3c(c2)C(=O)N([C@@H](C)CO)C[C@@H](C)[C@@H](CN(C)S(C)(=O)=O)O3)cc1`, for which the activity score (inhibition) was -8.35%.

`C[C@@H]1CN([C@H](C)CO)C(=O)Cc2cc(NC(=O)Cc3cn(C)c4ccccc34)ccc2O[C@@H]1CN(C)S(=O)(=O)c1ccccc1`: the activity score (inhibition) was 47.8%.

For the compound `Cc1noc(C)c1NC(=O)Nc1ccc2c(c1)C(=O)N([C@H](C)CO)C[C@H](C)[C@@H](CN(C)S(=O)(=O)c1cn(C)cn1)O2`, the activity score (inhibition) was -7.25%.

For `C[C@H]1CN([C@@H](C)CO)C(=O)c2cc(NC(=O)Nc3ccc4c(c3)OCO4)ccc2O[C@@H]1CN(C)Cc1ccc(Oc2ccccc2)cc1`, the activity score (inhibition) was 70.1% (active).

As for `C[C@@H]1CN([C@H](C)CO)C(=O)c2cc(NS(=O)(=O)c3cn(C)cn3)ccc2O[C@@H]1CN(C)Cc1ccc(C(=O)Nc2ccccc2N)cc1`, the activity score (inhibition) is 3.44%.

Turning to `Cc1ccc(S(=O)(=O)Nc2ccc3c(c2)C(=O)N([C@@H](C)CO)C[C@@H](C)[C@@H](CN(C)Cc2ccc(C(=O)Nc4ccccc4N)cc2)O3)cc1`, the activity score (inhibition) is 23.3%.

`Cc1ccc(CN(C)C[C@@H]2OCc3cnnn3CCCC(=O)N([C@@H](C)CO)C[C@H]2C)cc1`: the activity score (inhibition) was -0.307%.

On to `C[C@H]1CN([C@@H](C)CO)C(=O)Cc2cc(NC(=O)CCCN(C)C)ccc2O[C@@H]1CN(C)Cc1ccc(-c2ccccc2)cc1`, for which the activity score (inhibition) is -19.2%.

Take `C[C@@H]1CN([C@H](C)CO)C(=O)Cc2cc(NC(=O)Nc3ccc4c(c3)OCO4)ccc2O[C@H]1CN(C)Cc1ccc(C(F)(F)F)cc1`: the activity score (inhibition) was 64.6% (active).

Turning to `C[C@@H]1CN([C@@H](C)CO)C(=O)c2cccc(NC(=O)c3ccc(-c4nccs4)cc3)c2O[C@@H]1CN(C)Cc1ccncc1`, the activity score (inhibition) is 20.7%.

With `COc1ccc(S(=O)(=O)N(C)C[C@H]2Oc3ccc(NS(=O)(=O)c4c(C)noc4C)cc3CC(=O)N([C@@H](C)CO)C[C@H]2C)cc1`, the activity score (inhibition) was -2.67%.

As for `Cc1noc(C)c1NC(=O)Nc1ccc2c(c1)CC(=O)N([C@H](C)CO)C[C@@H](C)[C@@H](CN(C)Cc1ccc(C(F)(F)F)cc1)O2`, the activity score (inhibition) was -9.04%.

Turning to `C[C@H](CO)N1C[C@H](C)[C@H](CN(C)Cc2ccc(C(F)(F)F)cc2)Oc2ccc(NS(=O)(=O)c3ccc(Cl)cc3)cc2C1=O`, the activity score (inhibition) was 60.9% (active).

For `C[C@@H]1CN([C@H](C)CO)C(=O)c2cccc(NC(=O)C3CC3)c2O[C@@H]1CN(C)C(=O)Nc1ccccc1`, the activity score (inhibition) was -22.6%.

As to `C[C@H](CO)N1C[C@H](C)[C@H](CN(C)S(=O)(=O)c2ccc(F)cc2)Oc2ncc(-c3ccc(F)cc3)cc2C1=O`, the activity score (inhibition) was 30.4%.

Consider `C[C@H](CO)N1C[C@H](C)[C@@H](CN(C)S(C)(=O)=O)Oc2c(NC(=O)c3ccc(-c4nccs4)cc3)cccc2C1=O`, for which the activity score (inhibition) was -3.29%.

Take `C[C@H](CO)N1C[C@H](C)[C@H](CN(C)C(=O)NC2CCCC2)Oc2ncc(-c3ccc(F)cc3)cc2C1=O`: the activity score (inhibition) is 6.58%.

`COc1ccc(S(=O)(=O)N(C)C[C@H]2Oc3ccc(NS(=O)(=O)c4ccc(C)cc4)cc3CC(=O)N([C@@H](C)CO)C[C@@H]2C)cc1`: the activity score (inhibition) is -20.8%.

Regarding `C[C@@H]1CN([C@H](C)CO)C(=O)Cc2cc(NC(=O)Cc3ccccc3)ccc2O[C@H]1CN(C)Cc1ccc(Oc2ccccc2)cc1`, the activity score (inhibition) was 42.5%.

As for `C[C@@H]1CN([C@H](C)CO)C(=O)Cc2cc(NC(=O)CCC(F)(F)F)ccc2O[C@@H]1CN(C)CC1CCCCC1`, the activity score (inhibition) is -9.63%.

Consider `Cc1ccc(S(=O)(=O)N(C)C[C@H]2Oc3ccc(NS(C)(=O)=O)cc3CC(=O)N([C@@H](C)CO)C[C@H]2C)cc1`, for which the activity score (inhibition) is 5.47%.

Consider `C[C@@H]1CN([C@@H](C)CO)C(=O)c2cc(NC(=O)c3ccncc3)ccc2O[C@H]1CN(C)Cc1ccc(C(=O)O)cc1`, for which the activity score (inhibition) is -2.84%.

Turning to `CC(C)NC(=O)N(C)C[C@@H]1OCCCC[C@@H](C)Oc2ccc(NC(=O)Nc3ccccc3)cc2C(=O)N([C@H](C)CO)C[C@@H]1C`, the activity score (inhibition) was -24.2%.

For the compound `C[C@@H]1CN([C@@H](C)CO)C(=O)c2cc(NC(=O)c3ccncc3)ccc2O[C@@H]1CN(C)S(C)(=O)=O`, the activity score (inhibition) is -8.16%.

Consider `COc1ccc(S(=O)(=O)N(C)C[C@H]2Oc3c(NS(=O)(=O)c4ccc(F)cc4)cccc3C(=O)N([C@H](C)CO)C[C@H]2C)cc1`, for which the activity score (inhibition) is 71.9% (active).

Take `C[C@H](CO)N1C[C@H](C)[C@H](CN(C)Cc2ccc(-c3ccccc3)cc2)Oc2ccc(NC(=O)Nc3ccc(F)cc3)cc2CC1=O`: the activity score (inhibition) is 58.8% (active).

Take `C[C@@H]1CN([C@@H](C)CO)C(=O)c2cccc(N(C)C)c2O[C@H]1CN(C)S(=O)(=O)c1cccs1`: the activity score (inhibition) was -13.3%.

On to `C[C@H]1CN([C@@H](C)CO)C(=O)Cc2cc(NC(=O)Cc3cn(C)c4ccccc34)ccc2O[C@@H]1CN(C)Cc1ccc(C(F)(F)F)cc1`, for which the activity score (inhibition) is 65.6% (active).

On to `C[C@H](CO)N1C[C@H](C)[C@H](CN(C)C(=O)Nc2ccc3c(c2)OCO3)Oc2ccc(NS(=O)(=O)c3ccc(Cl)cc3)cc2CC1=O`, for which the activity score (inhibition) is -5.11%.

Regarding `COc1ccc(NC(=O)Nc2cccc3c2O[C@H](CN(C)S(=O)(=O)c2cn(C)cn2)[C@H](C)CN([C@@H](C)CO)C3=O)cc1`, the activity score (inhibition) was -20.8%.
